# Experimental data: PubChem BioAssay
# Active and inactive are the calls of the source. How the calls were made is not given here.
# Target: Pantothenate synthetase (Mycobacterium tuberculosis (strain ATCC 25618 / H37Rv)) (UniProt P9WIL5)
# Assay: Coupled enzyme confirmation of inhibitors against recombinant Mtb PanC (AID 375);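 further: 0% = full reaction with vehicle and 100% = no enzyme background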
# Details: coupled enzyme assay; at 10 µM, hits give high values
# Pantothenate synthetase (Mycobacterium tuberculosis (strain ATCC 25618 / H37Rv)), sequence (P9WIL5 whole entry, looked up): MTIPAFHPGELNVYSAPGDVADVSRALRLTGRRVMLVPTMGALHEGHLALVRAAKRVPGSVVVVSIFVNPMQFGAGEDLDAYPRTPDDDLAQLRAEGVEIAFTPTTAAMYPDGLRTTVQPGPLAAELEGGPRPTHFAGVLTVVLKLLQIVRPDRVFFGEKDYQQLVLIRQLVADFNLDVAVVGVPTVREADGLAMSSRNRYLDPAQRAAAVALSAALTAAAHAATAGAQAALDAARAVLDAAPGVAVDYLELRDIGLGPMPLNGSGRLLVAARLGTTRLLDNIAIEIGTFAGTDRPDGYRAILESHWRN
row,SMILES,inhibition
1,CCS(=O)(=O)c1ccc(S(=O)(=O)CC)s1,0% (inactive)
2,Cc1ccc(-c2nc(CS(=O)CC(=O)NCCN(CC(C)C)CC(C)C)c(C)o2)cc1 (centres undefined),4% (inactive)
3,Nc1nnc(-c2ccccc2)c(-c2ccccc2)n1,0% (inactive)
4,O=S(=O)(NCC(c1cccnc1)N1CCN(c2ccccc2)CC1)c1cc(F)ccc1F (centres undefined),0% (inactive)
5,CCCOc1ccc(S(=O)(=O)NCCCN2CCOCC2)c2ccccc12,0% (inactive)
6,CN(Cc1nc(-c2ccncc2)no1)S(=O)(=O)c1ccccc1,6% (inactive)
7,S=C(N=Nc1ccccc1)NNc1ccccc1,0% (inactive)
8,Cc1noc(C)c1S(=O)(=O)N1CCC(C(=O)Nc2ccccn2)CC1,4% (inactive)
9,Cn1c(=O)cc(SCC(=O)NCC2CCCO2)c2ccc(Cl)cc21 (centres undefined),10% (inactive)
10,CCOC(=O)CSc1nnc(NCC(=O)OC(C)C)c(=O)[nH]1,4% (inactive)
11,CC(=O)NS(=O)(=O)c1ccc(N)cc1,2% (inactive)
12,CCCNC(=O)C1CC(=O)N(c2ccc(OCC(=O)Nc3cc(C)cc(C)c3)cc2)C1 (centres undefined),0% (inactive)
13,COC(=O)Cc1[nH]nc2c1C(C1C=CCCC1)C(C#N)=C(N)O2 (centres undefined),3% (inactive)
14,CSCCC(N=CC1=C(O)CC(C)(C)CC1=O)C(=O)O (centres undefined),2% (inactive)
15,CCn1c(C)cc(=S)c2ccccc21,9% (inactive)
16,COc1cc(S(=O)(=O)N2CCOCC2)ccc1NC(=O)COC(=O)c1ccccn1,0% (inactive)
17,O=C(Nc1ccc(N2CCOCC2)cc1)c1cccc(S(=O)(=O)N2CCCC2)c1,0% (inactive)
18,CCOc1ccc(-c2nc(S(=O)(=O)c3ccccc3)c(NCc3cccnc3)o2)cc1,0% (inactive)
19,CC(C)(C)n1nnnc1CN(Cc1ccco1)Cc1cc2cc3c(cc2[nH]c1=O)OCO3,0% (inactive)
20,O=C(NCc1cccnc1)c1ccc2c(c1)OCO2,0% (inactive)

row,SMILES,inhibition
1,CC(C)(C)NC(=O)CN(C(=O)C1CSC(=O)C1)c1ccc2c(c1)OCCO2 (centres undefined),0% (inactive)
2,Cc1ccc(-n2ncc3c(=O)[nH]c(SC(C)C)nc32)cc1,0% (inactive)
3,COc1cccc(-c2csc3nc[nH]c(=O)c23)c1,3% (inactive)
4,CCOC(=O)c1c(C)oc2ccc(OCC(=O)N(CC)CC)cc12,4% (inactive)
5,Fc1ccc(-c2nnc3ccc(N4CCCC4)nn23)cc1,1% (inactive)
6,O=C(NCc1ccccc1)N[C@@H](Cc1ccccc1)C(=O)O,1% (inactive)
7,CN1CCN(c2nc3c(c(=O)[nH]c(=O)n3C)n2CCOc2ccccc2)CC1,0% (inactive)
8,Cc1ccccc1NC(=O)C1CCCN(S(=O)(=O)c2cccc3cccnc23)C1 (centres undefined),0% (inactive)
9,O=C(Nc1cccnc1)Nc1ccccn1,0% (inactive)
10,COc1ccccc1Nc1nc2ccccc2[nH]1,0% (inactive)
11,CC(C)(C)NC(=O)C(c1ccco1)N(C(=O)Cn1nnc(-c2ccc(F)cc2)n1)c1ccccc1 (centres undefined),0% (inactive)
12,COC(=O)C1(C(=O)OC)Sc2ccccc2C1=O,3% (inactive)
13,CN=C(C)C1=C(O)C(C(=O)OC)C(C)(C)CC1=O (centres undefined),0% (inactive)
14,CCOC(=O)C1C(=O)OC(C)(C)C1C(C)C(=O)c1ccc(OC)cc1 (centres undefined),0% (inactive)
15,Cn1c(=O)c2c(nc(NCCCO)n2CCc2ccccc2)n(C)c1=O,0% (inactive)
16,Cc1cc(NC(=O)c2ccccc2Oc2ccccc2)no1,12% (inactive)
17,O=C(Nc1nc2ccc(S(=O)(=O)N3CCCC3)cc2s1)C1CCCO1 (centres undefined),0% (inactive)
18,COc1ccc(N(CC(=O)N2c3ccccc3CC2C)S(=O)(=O)c2c(C)noc2C)cc1 (centres undefined),7% (inactive)
19,CCCCC[C@H](O)/C=C/C1=C(CCCCCCC(=O)O)C(=O)CC1,0% (inactive)
